An excerpt weighted towards active compounds, which were near 2.1% of everything screened.
BaF3 parental: reduces parental Ba/F3 cell viability, JAK2V617F counter-screen. hit rate 1.1% among 220,000. inhibition, % at 5.6 µM. CellTiter-Glo ATP luminescence;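 active means inhibition above a per-campaign cutoff, the mean inhibition of all tested compounds plus 3 SD, cut at about 27% in these data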
APP 5UTR inh: APP translation inhibition. hit rate 0.82% among 190,000. SH-SY5Y APP 5'UTR-luciferase reporter, luminescence. inhibition, % at 2 µM;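 active means inhibition above a set limit, derived from the sample mean plus 3 SD, cut at about 45% in these data; inconclusive means one replicate passes the limit while the other fails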
KLF5 inhibitor: kruppel-like factor 5 inhibition | DLD-1 KLF5 promoter-luciferase reporter, luminescence | inhibition, % at 5 µM | hit rate 0.23% among 290,000;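 active means inhibition above a per-plate limit of that plate's mean compound inhibition plus 3 SD, cut at about 60% in these data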;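 further: higher means less KLF5 promoter-driven luciferase light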
IEC-6 tox: kills IEC-6 intestinal cells in KLF5 counter-screen. AID 1825. IEC-6 cytotoxicity, luminescence viability. inhibition, % at 5 µM. hit rate 0.78% among 290,000; in the data active means inhibition above about 22%
Ba/F3 V617F tox: loss of viability in JAK2V617F-driven Ba/F3 cells; inhibition, % at 5.6 µM; hit rate 1.1% among 220,000; AID 1446; Ba/F3 EpoR-JAK2V617F viability, ATP luminescence;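 active means inhibition above the campaign mean plus 3 SD over all tested compounds, cut at about 24% in these data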;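 further: cytokine-independent growth of Ba/F3 cells driven by EpoR plus mutant JAK2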
aSyn UTR inh: 5' untranslated region of α-synuclein, MLPCN primary screen. alpha-synuclein 5'UTR reporter, inhibitor activity. inhibition, % (tested at 7.5 µM). hit rate 0.82% among 300,000; in the data active means inhibition above about 60%; inconclusive means no clear call, values can overlap the other calls;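 further: H4 neuroglioblastoma cells stably carrying SNCA 5'UTR luciferase fusion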
A number is an active result; i = inactive; ? = inconclusive; nt = no result shown.

SMILES | BaF3 parental | APP 5UTR inh | KLF5 inhibitor | IEC-6 tox | Ba/F3 V617F tox | aSyn UTR inh
CCOc1cnn(-c2cc(Oc3ccc(C)cc3)ncn2)c(=O)c1Cl | i | 74 | i | i | i | i
O=C(Cn1ncc(Cl)c(Cl)c1=O)c1ccc(Cl)cc1 | i | 81 | i | i | i | i
Clc1ccc2nc(N3CCCCC3)[nH]c2c1 | i | i | i | i | i | i
CC(=O)c1ccc(NC(=O)c2cnn3ccccc23)cc1 | i | i | i | i | i | 79
COc1cc(C(=O)Oc2c(CN3CCOCC3)cc(Cl)c3cccnc23)cc(OC)c1OC | i | i | i | i | i | 78
C#CC[N+]1(CC#Cc2cccc3ccccc23)CCOCC1 | 50 | i | i | i | 81 | i
CN(Cc1cnc2nc(N)nc(N)c2n1)c1ccc(C(=O)N[C@@H](CCC(=O)O)C(=O)O)cc1 | nt | nt | nt | nt | nt | 78
CC(C)c1ccc(NC(=O)CSc2nc3ccsc3c(=O)n2CCC(=O)O)cc1 | nt | nt | i | i | nt | i
CCN1C(=O)[C@@H]2[C@@H](c3ccc(-c4ccc(Cl)c(Cl)c4)c(OC)c3)N3CCCC[C@@]3(C(=O)OC)[C@@H]2C1=O | nt | nt | nt | nt | nt | i
COc1ccc(-c2cc3c(=O)n(CC(=O)NCCCN4CCC(Cc5ccccc5)CC4)ncn3n2)cc1 | nt | nt | i | i | nt | 96
O=C(CC(=O)Nc1cccc(Cl)c1Cl)Nc1cccc(Cl)c1Cl | nt | nt | i | i | nt | i
COc1cc2c(cc1C1NC(=S)NC(C)=C1C(N)=O)CCCC2 (centres undefined) | i | i | i | i | i | i
COc1ccccc1N1CCN(CC(=O)Nc2ccc(-n3cnnn3)cc2)CC1 | i | i | i | i | i | i
COc1cccc(C(=O)Oc2c(CN3CCOCC3)cc(Cl)c3cccnc23)c1 | i | i | i | i | i | 89
O=C(O)c1cccc(N/N=C/c2cccs2)c1 | i | i | i | i | i | 95.8
O=C(N/C(=C\c1ccco1)C(=O)N1CCOCC1)c1ccccc1Cl | nt | nt | i | i | nt | i
CCCCCn1c2c(c(=N)c3ccccc31)CCC2 | 69 | nt | i | i | 89 | i
O=C1CSC(c2ccc(Cl)cc2)N1C1CCCCC1 (centres undefined) | 40.0 | i | i | i | i | i
CCCOC(=O)C[N+](C)(C)CCOC1CC2CCC1(C)C2(C)C (centres undefined) | 46 | nt | i | i | 30 | i
CCc1cc(=O)oc2cc3occ(-c4ccc(OC)c(F)c4)c3cc12 | i | 91 | i | i | i | i
COc1ccc(CC(=O)Nc2cccc3c2CCCC3)cc1 | nt | nt | i | i | nt | i
CCCCCc1nnc(NC(=O)c2ccc(N3CCCC3=O)cc2)s1 | nt | nt | nt | nt | nt | i
COc1ccccc1/C=C1\SC(=S)N(CCC(=O)Nc2cccc(O)c2)C1=O | nt | nt | i | i | nt | i
O=C(CSc1nnc(CNc2ccc(F)cc2)o1)c1ccccc1 | i | i | i | i | i | i
COc1ccc(-c2cc3nc(C)cc(-c4ccc(OC)cc4)n3n2)cc1 | nt | nt | i | i | nt | i
SMILES | BaF3 parental | APP 5UTR inh | KLF5 inhibitor | IEC-6 tox | Ba/F3 V617F tox | aSyn UTR inh
O=C(NCCCN1CCOCC1)c1cc2ccccc2cc1O | nt | nt | nt | nt | nt | i
CCN(CC)CCCNC(=O)c1cc2c(-c3ccc(Cl)cc3)nn(C)c2s1 | 29 | i | i | i | i | i
Cc1ccc(C(=O)/C=C/Nc2ccccn2)cc1 | i | i | i | i | i | 75
Cc1nc(N2CCN(C)CC2)c2sc(=S)n(-c3ccccc3)c2n1 | i | i | i | i | i | i
COc1ccc(CNC(=O)C2CCN(S(=O)(=O)c3c(C)noc3/C=C/N(C)C)CC2)cc1 | nt | nt | i | i | nt | i
Cc1ccc(-n2c(-c3ccc(Cl)cc3)c[n+]3c2CCC3)cc1 | 65 | nt | i | i | 69 | i
C/C(=N\NC(=O)C1COc2ccccc2O1)c1ccccn1 (centres undefined) | i | i | i | i | i | 98
CC(=O)Nc1nc2ccccc2n1Cc1ccccc1C | i | i | i | i | i | 67
O=C(Cn1ncc2c(=O)oc3ccccc3c21)NCc1cccnc1 | i | i | i | i | i | i
NC(N)=Nc1nc(-c2ccccc2)c2ccccc2n1 | i | i | i | i | i | i
Cc1cccc(NC(=S)N/N=C/c2cccc(O)c2)c1C | 51 | nt | i | i | 78 | i
COc1ccc(-n2ncc3c(N4CCN(c5cccc(C)c5C)CC4)ncnc32)cc1 | nt | nt | i | i | nt | i
CCCCn1c2c(c(=N)c3ccccc31)CCC2 | 61 | nt | i | i | 71 | i
C(#Cc1ccccc1)C[N+]1(CC#Cc2cccc3ccccc23)CCCC1 | 81 | i | i | i | 97 | i

Screens: PubChem BioAssay, several laboratories
